PubChem BioAssay (NCATS)
Records with an inconclusive call do not appear. A number with no mark means an inactive call. Activity calls are given as the source filed them. Calls come from the whole dose curve; as a rule, active = well fitted inhibition curve with a large enough effect; inconclusive = small, poorly fitted or top-dose-only effect; inactive = flat fitted curve, though single readings scatter.

test system: CRL-7250; assay: Cytotoxic Profiling of Annotated Libraries Using Quantitative High-Throughput Screening (AID 1296008); conditions: Five cell lines viability, CellTiter-Glo ATP luminescence, 48-72 h; max response: active compounds read low; note: nearly all actives have a fitted effect of over 60% in size
In short: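 Cells exposed to compounds for 48 or 72 hr at 37 degrees Celsius. Viability read as ATP-coupled luminescence with CellTiter-Glo after 10 min at room temperature.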
% is set by controls: 0 for no effect and ±100 for the full control effect; potency is the fitted concentration of half-maximal effect.

Q: For `O=C(O)CCCCCC[C@H]1C(=O)NC(=O)N1CC[C@@H](O)C1CCCCC1`, which max response is on record?
A: 3.98%

Q: With `CC/C=C\CCO[C@@H]1O[C@H](CO)[C@@H](O)[C@H](O)[C@H]1O` as the molecule, how does the max response read?
A: -3.17%

Q: `Cc1cc(C(N)=O)ccc1-n1c(CCC(=O)O)ccc1-c1ccc(-n2ccnc2)cc1` was tested. Which max response did it give?
A: 1.88%

Q: Which outcome does the source give for `C=C1CCC2C(C)(C(=O)OC)CCCC2(C)C1CCC(C)CC(=O)O` (centres undefined) here?
A: inactive

Q: `Cn1cc(-c2ccc3nnc(Sc4ccc5nn(C)cc5c4)n3n2)cn1` was tested. Which max response did it give?
A: -2.56%

Q: With `O=C1CCC=CC1(O)C(=O)OCc1ccccc1O[C@@H]1O[C@H](CO)[C@@H](O)[C@H](O)[C@H]1O` (some centres undefined) as the molecule, how does the max response read?
A: -18.5%

Q: `Cc1ccccc1CN1C2=NCCN2C(=O)C2=C1CCN(Cc1ccccc1)C2` was tested. Which max response did it give?
A: -16.8%

Q: For `C=C1CC23CC1CCC2C12OC(=O)C(C)(CCC1O)C2C3C(=O)O` (centres undefined), which outcome is on record?
A: inactive

Q: For `CC(=O)CC1CCC(C(C)C(=O)OCC(O)CO)O1` (centres undefined), which max response is on record?
A: 2.08%

Q: How did the Potency turn out when `Cc1c(C(=O)N2CCOc3ccc(-c4ccc(N)nc4)cc3C2)ccc(S(C)(=O)=O)c1F` was run?
A: 4.61 µM (active)

Q: Which max response does the source give for `C=C1C[C@]23C[C@H]1CC[C@H]2[C@@]1(C)CCC[C@@]2(C)C(=O)O[C@@H]([C@@H]3O)[C@@H]12` here?
A: -15.4%

Q: `O=C(CCc1nnc2n(Cc3ccc(Cl)cc3)c(=O)c3ccccc3n12)NCCC1=CCCCC1` was tested. Which max response did it give?
A: -19.2%

Q: `COc1ccc(CNC(=O)c2cc(-c3cncc(C)c3)ncc2-c2nccs2)nc1OC` was tested. Which outcome did it give?
A: inactive

Q: How did the max response turn out when `Cc1ccccc1NC(=O)Nc1ccc(CC(=O)N(C)[C@@H](CC(C)C)C(=O)NCC[C@H](NC(=O)[C@@H]2CCCN2S(=O)(=O)c2cc(Cl)cc(Cl)c2)C(=O)O)cc1` was run?
A: -22.4%

Q: With `CC1CCCCN1S(=O)(=O)c1ccc(N2CCCC2=O)cc1` (centres undefined) as the molecule, how does the max response read?
A: -8.63%

Q: With `CC(CCC1(O)OC2CC3C4CCC5CC(O[C@@H]6O[C@H](CO)[C@@H](O)[C@H](O)[C@H]6O[C@@H]6O[C@@H](C)[C@H](O)[C@@H](O)[C@H]6O)C(O)CC5(C)C4CCC3(C)C2C1C)CO[C@@H]1O[C@H](CO)[C@@H](O)[C@H](O)[C@H]1O` (some centres undefined) as the molecule, how does the max response read?
A: -4.35%

Q: `CC(=O)OCC1(O)CCC2C(COC3OC(CO)C(O)C(O)C3OC(=O)/C=C/c3ccc(O)cc3)=COC(OC(=O)CC(C)C)C21` (centres undefined) was tested. Which outcome did it give?
A: inactive

Q: For `Cc1noc(=O)c2ccc(NC(=O)C(O)(CC(C)(C)c3cccc4c3OCC4)C(F)(F)F)cc12` (centres undefined), which max response is on record?
A: 3.52%

Q: How did the max response turn out when `CC(C)(C)NC(=O)[C@@H](c1cccnc1)N(C(=O)c1ccco1)c1ccc(C(C)(C)C)cc1` was run?
A: 4.34%

Q: `CC(=O)C1=C(C)N(c2cccc(C(F)(F)F)c2)C(=O)N[C@H]1c1ccc(C#N)nc1` was tested. Which max response did it give?
A: 2.3%

Q: With `CCC(O)(C(=O)OCc1ccccc1NC(=O)CCC(=O)O)C(C)O` (centres undefined) as the molecule, how does the outcome read?
A: inactive

Q: `Fc1ccc2nc(CCC#Cc3ccccn3)cn2c1` was tested. Which max response did it give?
A: -4.35%

Q: How did the max response turn out when `Cc1ccc(-c2c(C(=O)CF)n(CCCO)c3ncnc(N)c23)cc1` was run?
A: -0.58%

Q: How did the outcome turn out when `C[C@H](NC(c1cccc(C[P+](=O)O)c1)[C@H](C)O)c1ccc(Cl)c(Cl)c1` (some centres undefined) was run?
A: inactive
